Results filed as inconclusive are left out. A number with no mark means an inactive call. The source made the active and inactive calls. Calls follow the shape of the dose curve; as a rule, active = well fitted curve in the direction sought with a large enough effect; inconclusive = small, poorly fitted or top-dose-only effect, or another doubt; inactive = no such curve, though single readings can be large; an effect the other way counts as inactive or inconclusive.

The subject of one assay is CRL-7250. Put plainly: Cytotoxic Profiling of Annotated Libraries Using Quantitative High-Throughput Screening (AID 1296008). Also: nearly all actives have a fitted effect of over 60% in size. Also: potency is read from the fitted curve at half-maximal effect. As to max response: % is scaled to controls: 0 for no effect and ±100 for the full control effect. Particulars: Five cell lines viability, CellTiter-Glo ATP luminescence, 48-72 h; max response: active compounds read low. The method, boiled down: (§1)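 Compounds were pin-transferred onto cells and incubated 48 or 72 hr at 37 degree Celsius, 95% humidity. CellTiter-Glo was added, plates sat 10 min at room temperature, then ATP-coupled luminescence was imaged as the viability read-out.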

Another assay deals with HEK293. The assay is described as above. Particulars: Five cell lines viability, CellTiter-Glo ATP luminescence, 48-72 h; max response: active compounds read low. In short, it runs like this:
as §1

Assay [1] concerns HaCat. The assay is described as above. The settings on record: Five cell lines viability, CellTiter-Glo ATP luminescence, 48-72 h; max response: active compounds read low. In short, it runs like this:
as §1

Assay [2] concerns NIH3T3. The assay is described as above. Particulars: Five cell lines viability, CellTiter-Glo ATP luminescence, 48-72 h; max response: active compounds read low. The method, boiled down: as §1
The test system of the next assay is C33A. Put plainly: Primary qHTS to identify gynecologic anti-cancer compounds using libraries of approved drugs and bioactive compounds (AID 1345084). Also: nearly all actives have a fitted effect of over 55% in size. Also: potency is read from the fitted curve at half-maximal effect. The settings on record: Gynecologic cancer cell panel viability, ATPlite luminescence, 48 h; series mostly up to 57.5 µM. The method, boiled down:
(§2)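 Five-point cytotoxicity, 48 h drug exposure at 37 C, 5% CO2, on cells seeded 16 h beforehand. ATP content read by ATPlite luminescence.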

For another assay, the system named is CAOV3. The description is as above. Particulars: Gynecologic cancer cell panel viability, ATPlite luminescence, 48 h; series mostly up to 57.5 µM. The method, boiled down:
as §2

The subject of another assay is CASKI. Described as above. The settings on record: Gynecologic cancer cell panel viability, ATPlite luminescence, 48 h; series mostly up to 57.5 µM. In short, it runs like this:
as §2

The test system of a further assay is Es-2. Described as above. Particulars: Gynecologic cancer cell panel viability, ATPlite luminescence, 48 h; series mostly up to 57.5 µM. The method, boiled down: as §2
Another assay relates to HeLa. The description is as above. Particulars: Gynecologic cancer cell panel viability, ATPlite luminescence, 48 h; series mostly up to 57.5 µM. The method, boiled down:
as §2

For the next assay, the system named is Hek293T. Described as above. Particulars: Gynecologic cancer cell panel viability, ATPlite luminescence, 48 h, control line for the selectivity index; series mostly up to 57.5 µM. In short, it runs like this:
as §2

The subject of a further assay is JEG-3. The description is as above. Particulars: Gynecologic cancer cell panel viability, ATPlite luminescence, 48 h; series mostly up to 57.5 µM. In short, it runs like this: as §2
The test system of the next assay is OV90. The assay is described as above. Particulars: Gynecologic cancer cell panel viability, ATPlite luminescence, 48 h; series mostly up to 57.5 µM. The method, boiled down:
as §2

Another assay has as its system PA-1. The description is as above. The settings on record: Gynecologic cancer cell panel viability, ATPlite luminescence, 48 h; series mostly up to 57.5 µM. In short, it runs like this:
as §2

The test system of assay [3] is HACAT. Put plainly: qHTS assay to identify novel small-molecules to repurpose for Merkel cell carcinoma treatment (AID 1296009). Also: nearly all actives have a fitted effect of over 60% in size. Particulars: MCC and control cell lines, CellTiter-Glo viability, 72 h; at 44.8 µM (top of the series) unless noted. The method, boiled down:
(§3)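 Luminescence from CellTiter-Glo, read 10 min after addition at room temperature, reported viability following a 72 hr, 37 degree celsius treatment with NPC or MIPE compounds in titration; values normalized to plate controls.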

The test system of assay [4] is NIH3T3. The assay is described as above. Particulars: MCC and control cell lines, CellTiter-Glo viability, 72 h; series mostly up to 44.8 µM. The method, boiled down: as §3

In the case of `Cc1ccccc1C(C(=O)NC1CCCCC1)N(C(=O)Cn1cnc2ccccc21)c1cccc(F)c1` (centres undefined), the max response in the assay on CRL-7250 was -31.4%. The Potency in the assay on HEK293 was 16.4 µM (active); in the assay with HaCat [1] it was 8.2 µM (active); in the assay with NIH3T3 [2] it was 18.4 µM (active). For the same molecule, the Potency entry in the assay with C33A, with CAOV3, with CASKI, in the assay with Es-2, in the assay on HeLa and with Hek293T was “inactive” each time. The Potency entry in the assay with JEG-3, in the assay with OV90 and with PA-1 was “inactive” each time.
With `CCCCC1CCN(CCCN2C(=O)CCc3ccccc32)CC1`, the figures for the max response with CRL-7250, in the assay on HaCat [1] and in the assay on NIH3T3 [2] were -13.3%, -2.1% and -7.86%, respectively. The Potency in the assay with HEK293 was 18.4 µM (active). Further, the Potency entry in the assay with C33A, in the assay on CAOV3, in the assay on CASKI, in the assay on Es-2, in the assay with HeLa and in the assay with Hek293T was “inactive” each time. For the same molecule, the Potency entry with JEG-3 and in the assay with OV90 was “inactive” throughout.
`CC1CC(=O)C2=C(C1)C1OC1C1(O)C2C(=O)c2cccc(O)c2C1O` (centres undefined): the max response in the assay with CRL-7250 is -42.8%; in the assay on HEK293, -91.9%; in the assay with HaCat [1] it was -53.4%; in the assay on NIH3T3 [2], -27%. For the same molecule, the Potency result in the assay with C33A, with CAOV3, with CASKI, in the assay on Hek293T and in the assay with OV90 was “inactive” in each case.
In the case of `O=C(Cc1cccc(OC(F)(F)F)c1)Nc1ccc(CCCCc2nnc(NC(=O)Cc3ccccn3)s2)nn1`, the Potency in the assay on CRL-7250 was 0.0166 µM (active); in the assay with HEK293, 16.6 µM (active); in the assay on HaCat [1] it was 23.4 µM (active); in the assay with NIH3T3 [2], 26.3 µM (active).
On to `CCC(CC)C(=O)OC12C(OC(=O)C(C)C)C(C)C3(O)C(C=C(CO)CC4(O)C(=O)C(C)=CC43)C1C2(C)C` (centres undefined), for which the figures for the max response with CRL-7250 and in the assay on HEK293 were 0.624% and -5.82%, respectively. Besides, the outcome in the assay with HaCat [1] and in the assay on NIH3T3 [2] was inactive. Also, the outcome in the assay with HACAT [3] is “inactive [at 17.4 µM]”. The Potency result in the assay with NIH3T3 [4], in the assay with C33A, in the assay on CASKI, in the assay with HeLa, with Hek293T and in the assay with JEG-3 was “inactive” throughout. Besides, the Potency result in the assay with PA-1 is “inactive”. The Potency with Es-2 is 0.0708 µM (active).
As to `CC(=O)C1=C(O)C=C2Oc3c(C(C)=O)c(O)c(C)c(O)c3[C@]2(C)C1=O`, the call in the assay with CRL-7250, with HaCat [1], in the assay on NIH3T3 [2] and in the assay with HACAT [3] was inactive. In the assay on HEK293, the max response was 0.521%. Moreover, the Potency result in the assay on NIH3T3 [4], with C33A, with CAOV3, with CASKI, in the assay on Es-2 and in the assay with HeLa was “inactive” each time. Besides, the Potency entry in the assay on Hek293T, in the assay on JEG-3, with OV90 and with PA-1 was “inactive” throughout.
For `CC(C)c1ccccc1OC(=O)NCCc1ccc2ccccc2c1`, the max response in the assay on CRL-7250 was -4.95%; in the assay on HEK293 it was 2.54%; in the assay on HaCat [1], 3.54%; with NIH3T3 [2], 3.78%. For the same molecule, the Potency result in the assay with C33A, in the assay on CAOV3, in the assay on CASKI, with Es-2, with HeLa and in the assay with Hek293T was “inactive” throughout. Further, the Potency result in the assay on JEG-3, in the assay on OV90 and with PA-1 was “inactive” throughout.
With `Cc1cccc(CC(=O)N2CCc3c2ccc(-c2cn(C)c4ncnc(N)c24)c3F)n1`, the Potency in the assay with CRL-7250 was 1.84 µM (active); in the assay with HEK293 it was 5.8 µM (active). The molecule was classed as inactive in the assay on HaCat [1] and in the assay with HACAT [3]. In addition, in the assay with NIH3T3 [2], the max response was 3.48%. The Potency result with C33A, with CAOV3, in the assay on CASKI, with Es-2, in the assay on HeLa and in the assay on Hek293T was “inactive” in each case. Further, the Potency result in the assay on JEG-3, with OV90 and in the assay on PA-1 was “inactive” in each case.
With `CCCCCCOC(=O)/N=C(\N)c1ccc(NCc2nc3cc(C(=O)N(CCC(=O)OCC)c4ccccn4)ccc3n2C)cc1`, the max response with CRL-7250 is -1.92%; in the assay with HaCat [1], -18.9%; in the assay with NIH3T3 [2], -4.93%. For the same molecule, the Potency with HEK293 is 18.4 µM (active). The Potency entry with C33A, in the assay with CAOV3, with CASKI, with Es-2, in the assay with HeLa and in the assay on Hek293T was “inactive” throughout. Also, the Potency entry in the assay on JEG-3, in the assay with OV90 and in the assay with PA-1 was “inactive” throughout.
Take `C=C1C(=O)O[C@@H]2C3C(=C(C)[C@@H](O)[C@@H](OC(=O)/C(=C/C)COC(C)=O)[C@@H]12)C(=O)[C@H]1O[C@@]31C` (some centres undefined): the Potency in the assay on CRL-7250 is 6.32 µM (active); in the assay with HEK293 it was 1 µM (active); with HaCat [1] it was 3.17 µM (active); in the assay with NIH3T3 [2] it was 2.24 µM (active); in the assay on Es-2 it was 8.91 µM (active); with Hek293T, 7.94 µM (active). For the same molecule, in the assay with PA-1, the Potency was 8.91 µM (active). In addition, the Potency entry in the assay with HeLa and with OV90 was “inactive” each time.
Regarding `Cc1[nH]c(/C=C2\C(=O)Nc3ccc(S(=O)(=O)N(C)c4cccc(Cl)c4)cc32)c(C)c1C(=O)N1CCN(C)CC1`, the molecule was called inactive in the assay with CRL-7250, in the assay with HaCat [1] and with HACAT [3]. Also, the Potency is 6.51 µM (active) in the assay on HEK293 and 25.1 µM (active) in the assay with CAOV3. Moreover, the Potency result with C33A, in the assay with CASKI, in the assay on Es-2, in the assay on HeLa, in the assay with Hek293T and with JEG-3 was “inactive” throughout. For the same molecule, the Potency result with OV90 and in the assay with PA-1 was “inactive” each time.
Take `C/C1=C/CCC2=CC(OC2=O)C(C)(C)/C=C/C1=O` (centres undefined): the Potency with CRL-7250 was 2.31 µM (active); in the assay on HEK293, 1.3 µM (active); with HaCat [1] it was 2.59 µM (active); in the assay on NIH3T3 [2], 4.11 µM (active); in the assay on C33A, 10 µM (active); in the assay with CASKI it was 6.31 µM (active). Besides, the Potency with Es-2 was 8.91 µM (active); in the assay with Hek293T, 12.6 µM (active); in the assay with PA-1, 8.91 µM (active).
Turning to `C=CC(=O)Nc1cccc(Nc2nc(Nc3ccc(NC4CN(CCF)C4)cc3OC)ncc2C(F)(F)F)c1`, the Potency in the assay on CRL-7250 is 7.31 µM (active); with HEK293 it was 8.2 µM (active); in the assay with HaCat [1], 3.66 µM (active); with NIH3T3 [2], 13 µM (active); in the assay with CASKI, 17.8 µM (active). For the same molecule, the Potency entry in the assay on Es-2 and with JEG-3 was “inactive” throughout.
Consider `COc1cc(N2CCC(O)CC2)ccc1Nc1nc(Nc2ccccc2S(=O)(=O)C(C)C)c2[nH]cnc2n1`, for which the max response in the assay with CRL-7250 was -7.74%. The Potency in the assay with HEK293 is 5.8 µM (active); in the assay on HaCat [1], 18.4 µM (active); with NIH3T3 [2], 7.31 µM (active). In addition, the Potency result in the assay with C33A, in the assay with Es-2, in the assay on Hek293T, in the assay on JEG-3, with OV90 and in the assay with PA-1 was “inactive” in each case.

Values taken from PubChem BioAssay (NCATS).
